# Measurements reported in PubChem BioAssay (NCI).
# The panel holds about 83,000 compounds, 20% with a hit somewhere; the sample as a whole holds those more often.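 Growth was measured after 48 h exposure to one concentration of compound in 96-well plates. Values under 10 count as active.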 Values without a mark were called inactive. The source made the active and inactive calls.
# What was measured:
# Experiment in all cases: NCI-60 one-dose screen, 48 h (100 = growth as untreated, 0 = no growth, -100 = all killed)
# Conditions in all cases: 10 µM unless noted
# HCT-15 colon = tested on: HCT-15 colon
# HT29 colon = tested on: HT29 colon
# SNB-75 CNS = tested on: SNB-75 CNS
# SNB-19 CNS = tested on: SNB-19 CNS
# U251 CNS = tested on: U251 CNS
# PC-3 prostate = tested on: PC-3 prostate
# SK-MEL-5 melanoma = tested on: SK-MEL-5 melanoma
# UACC-62 melanoma = tested on: UACC-62 melanoma
# LOX IMVI melanoma = tested on: LOX IMVI melanoma
# SK-MEL-2 melanoma = tested on: SK-MEL-2 melanoma
# EKVX NSCLC = tested on: EKVX NSCLC
# SN12C renal = tested on: SN12C renal
# UO-31 renal = tested on: UO-31 renal
# TK-10 renal = tested on: TK-10 renal
# CAKI-1 renal = tested on: CAKI-1 renal
# A498 renal = tested on: A498 renal
# CCRF-CEM leukemia = tested on: CCRF-CEM leukemia
# MOLT-4 leukemia = tested on: MOLT-4 leukemia
# ACHN renal = tested on: ACHN renal
# SK-MEL-28 melanoma = tested on: SK-MEL-28 melanoma
Compound,growth (HCT-15 colon),growth (HT29 colon),growth (SNB-75 CNS),growth (SNB-19 CNS) [%],growth (U251 CNS),growth (PC-3 prostate) [%],growth (SK-MEL-5 melanoma),growth (UACC-62 melanoma),growth (LOX IMVI melanoma),growth (SK-MEL-2 melanoma),growth (EKVX NSCLC) [%],growth (SN12C renal),growth (UO-31 renal),growth (TK-10 renal),growth (CAKI-1 renal) [%],growth (A498 renal),growth (CCRF-CEM leukemia),growth (MOLT-4 leukemia),growth (ACHN renal) [%],growth (SK-MEL-28 melanoma) [%]
Cc1c(C2=NNC(c3ccc4c(c3)OCO4)C2)[n+]([O-])c2ccccc2[n+]1[O-] (stereo unspecified),103%,110%,88.9%,103,110%,96,97.9%,118%,96.1%,81.4%,91.5,108%,84.6%,183%,107,94.7%,97.7%,105%,–,–
C=CC(=O)N[C@H](/C=C/C(=O)OCC)Cc1ccc(-c2cc(Cl)cc(Cl)c2)cc1,79.2%,86.9%,82.5%,91.1,79%,60.7,72.8%,60.9%,86.7%,90.4%,91,88.6%,56.7%,89.1%,79.4,–,79.3%,74.3%,90.1,–
O=C(c1c[nH]c2ccccc12)C(Sc1nc2ccccc2c(=O)[nH]1)c1ccccc1 (stereo unspecified),104%,71.3%,90.6%,102,101%,94.1,99.8%,102%,95.3%,72.2%,91.2,98.5%,81.8%,97.6%,108,106%,99.8%,99.8%,97.9,–
COc1ccc(/C=C(\C#N)c2ccc([N+](=O)[O-])cc2)c2ccccc12,75.7%,76.8%,-16% (active),24.3,27%,62.5,74.9%,37.1%,70.2%,59.8%,52.9,41.4%,66.5%,88.1%,64.3,60%,83%,88.3%,37.9,–
Nc1ccc(S(=O)(=O)c2ccc(Cl)cc2)cc1,97.8%,98.1%,79.7%,93.9,105%,89.7,95.2%,85.8%,95.6%,98.4%,94.7,95.3%,86.4%,96.4%,93.6,108%,111%,103%,97.1,–
COc1ccc(Cn2c(SC)nc(=O)n(Cc3ccc(Cl)cc3)c2=O)cc1,98.5%,121%,80.7%,97,93.2%,90.1,107%,87.7%,87.5%,102%,–,93.5%,68.3%,–,70.5,88.9%,97.7%,95%,96.3,102
COc1ccc(-c2nc(-c3ccccc3)c(-c3ccccc3)n2C2CC2)cc1OC1CCCCC1,41.7%,49.2%,56.3%,83.7,43.9%,43.4,36%,60.8%,45.6%,87.3%,–,73.3%,62.9%,92.3%,58.4,63.7%,30.5%,32.7%,53.8,–
COc1ccc(C2CC(=O)Nc3c2c(C)nn3-c2nc3ccccc3[nH]2)cc1OC (stereo unspecified),85.9%,95.3%,50.9%,84.9,84.4%,75.4,71.2%,68.8%,44.2%,77.8%,–,89.9%,52.4%,–,72.8,3.48% (active),5.82% (active),-31.5% (active),85.2,88.1
CC(C)C[C@H](NC(=O)[C@@H](Cc1ccccc1)n1ccc(Nc2ccccc2)cc1=O)B(O)O,28.9%,-14.1% (active),-18.6% (active),18.1,5.67% (active),21.1,-68.2% (active),-77.1% (active),-66.7% (active),-14.9% (active),–,-25.1% (active),-44% (active),-0.144% (active),–,-47.3% (active),-5.5% (active),-8.47% (active),20.9,–
COc1ccccc1OCC(=O)Nc1sc2c(c1C(N)=O)CCC2,83.1%,74.1%,86.8%,70.4,60.9%,88.1,70%,49.7%,50.5%,37.5%,99.9,64.2%,26.5%,104%,63.7,67.1%,24.3%,26%,32.2,–
Cc1cc2c(C(C)C)c(O)c(O)c(C=NCCCCCCC(=O)O)c2c(O)c1-c1c(C)cc2c(C(C)C)c(O)c(O)c(C=NCCCCCCC(=O)O)c2c1O,16.1%,19%,50.1%,21.8,14.3%,18.4,30.2%,28.7%,4.47% (active),28.5%,27.7,35.7%,28.8%,17.3%,63.3,36.6%,18.1%,18.5%,42.1,–
COc1ccc(-c2nc(-c3nc4ccc(F)cc4[nH]3)cc3c2[nH]c2ccccc23)cc1,36.1%,32.8%,60.8%,62.3,29.4%,27.6,51.1%,41.4%,29.5%,29.4%,–,23.1%,7.03% (active),–,15.2,26.4%,17.6%,22.5%,32.1,–
Cc1cccc(NC(=O)c2sc3nc4c(cc3c2N)CCCC4)c1,23.9%,15.4%,34.5%,50.5,34.4%,26.6,33.9%,26.5%,40.3%,54.9%,–,51.8%,54.2%,70.7%,40.8,44.3%,19.4%,33.6%,48.9,–
CC(=O)c1cc(C(=O)c2ccc3c(c2)Sc2ccccc2N3)c2cc(C)ccn12,8.38% (active),-57% (active),9.11% (active),31.6,11.3%,18,-26.6% (active),30.2%,17%,35.8%,31.1,23.1%,28.4%,-25.7% (active),19,-16.4% (active),11.1%,13.1%,22.9,–
CC(=O)/C=C/c1cc2cc(Cl)ccc2[nH]c1=O,76%,76.8%,102%,68.8,62.1%,77.5,96.5%,80.8%,69.1%,87.9%,89.3,77%,77.5%,95.5%,87,–,69%,87.1%,92,–
CCN(CC)P(=O)(N(CC)CC)N(CCCSC/C=C(\C)CC/C=C(\C)CCC=C(C)C)CCCN1CCN(C)CC1,93.2%,98.9%,93%,92.8,101%,95.5,100%,94.2%,81.3%,118%,–,92.9%,92.8%,–,89.9,77.2%,87.2%,93.1%,119,–
